High-throughput results deposited in PubChem by National Center for Advancing Translational Sciences (NCATS).
KinaseGlo FLuc – Counterscreen for Luciferase (Kinase-Glo TM) Inhibition. Kinase-Glo luciferase, ATP luminescence, 8 min. Potency, µM (top dose mostly 38.3 µM), actives largely listed as inhibitors. AID 1379, 2008. 200,000 tested, 0.28% active; further: nearly all actives have a fitted effect of over 60% in size
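Recombinant Kinase-Glo luciferase, 10 uM ATP (linear range), luciferin; imidazole pH 7.2 / KCl / MgCl2 / Tween / BSA buffer; 8 min RT; luminescence.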
VP16 counter – VP16 counterscreen qHTS for inhibitors of ROR gamma transcriptional activity; Drosophila S2 Gal4-VP16 UAS-luciferase, luminescence, 20 h; Potency, µM (titrated, usually from 53.6 µM), most hits filed as inhibitors; 310,000 tested, 3.5% active;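 further: Gal4-VP16 expression switched on by copper sulfate through the metallothionein promoter; nearly all actives have a fitted effect of over 50% in size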
RORgamma inh – qHTS for inhibitors of ROR gamma transcriptional activity | Nuclear receptor ROR-gamma (Mus musculus), P51450 | Potency, µM (highest dose often 53.6 µM), actives largely listed as inhibitors | 310,000 tested, 5.4% active | Drosophila S2 Gal4-RORgamma UAS-luciferase reporter, 20 h; further: nearly all actives have a fitted effect of over 60% in size
Target sequence (P51450 whole entry, looked up, the tested form may be a part): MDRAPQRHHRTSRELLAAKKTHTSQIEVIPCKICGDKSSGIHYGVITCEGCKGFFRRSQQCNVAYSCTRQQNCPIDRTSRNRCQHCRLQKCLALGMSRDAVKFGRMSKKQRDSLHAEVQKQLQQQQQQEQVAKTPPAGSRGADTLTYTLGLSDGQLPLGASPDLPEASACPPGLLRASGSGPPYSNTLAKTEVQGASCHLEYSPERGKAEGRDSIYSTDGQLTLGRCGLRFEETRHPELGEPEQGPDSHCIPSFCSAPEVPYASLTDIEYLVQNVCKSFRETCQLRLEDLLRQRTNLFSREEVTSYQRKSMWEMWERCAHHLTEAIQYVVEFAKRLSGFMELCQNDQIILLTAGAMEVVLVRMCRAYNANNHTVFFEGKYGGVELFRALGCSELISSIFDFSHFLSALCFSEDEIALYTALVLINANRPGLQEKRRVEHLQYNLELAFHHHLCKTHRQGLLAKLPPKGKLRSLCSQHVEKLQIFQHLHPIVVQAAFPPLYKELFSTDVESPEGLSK
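Compounds are pin-transferred onto Drosophila Schneider cells expressing a copper-inducible Gal4–ROR gamma transactivation domain fusion. After 1 hr, copper sulfate is added to 700 uM final; luciferase is read 20 hr later.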
Each line names hits and unclear results; the compound was inactive in the other large screens. A selection: hits, their analogues and other compounds. The true share with any hit is near 6.4%. The call rests on the fitted dose curve; in most records, active means well fitted curve in the direction sought with a large enough effect; inconclusive means small, poorly fitted or top-dose-only effect, or another doubt; inactive means no such curve, though single readings can be large; an effect the other way counts as inactive or inconclusive.

COc1ccc(-c2nnc(NC(=O)c3ccc([N+](=O)[O-])o3)o2)c(OC)c1	VP16 counter 6.3µM, RORgamma inh 7.1µM (no result: KinaseGlo FLuc)
COc1ccc(C2c3ccc4ccccc4c3Oc3ncn(CCN(C)C)c(=N)c32)cc1 (configuration not stated)	VP16 counter inconclusive, RORgamma inh 31.6µM (no result: KinaseGlo FLuc)
O=C(N/N=C/c1cccnc1)c1cccc(Cl)c1	none (no result: KinaseGlo FLuc)
COc1cccc(-c2nnc(N)o2)c1	none (no result: KinaseGlo FLuc)
O=C(Cc1ccccc1)NCC(=O)OCC(=O)c1ccccc1Cl	VP16 counter inconclusive
Cc1ccc(C(=O)NC(=S)N2CCN(c3cc(C)ccc3C)CC2)cc1	VP16 counter 1µM, RORgamma inh 1µM (no result: KinaseGlo FLuc)
CC(=O)c1c[nH]c(C(=O)NCc2ccccc2Cl)c1	none (no result: KinaseGlo FLuc)
CC(/C=N/NC(=O)c1nnn(-c2nonc2N)c1CN1CCCCC1)=C\c1ccccc1	VP16 counter inconclusive (no result: KinaseGlo FLuc)
CC(=O)OC[C@H]1O[C@@H](O/N=C(\C)CCN2CCCCc3nc(C)c(C)cc32)[C@H](OC(C)=O)[C@@H](OC(C)=O)[C@H]1OC(C)=O	none (no result: KinaseGlo FLuc)
CCCCn1c(N)c(C(=S)NC(=O)CC(C)(C)C)c(=O)n(C)c1=O	VP16 counter 0.708µM, RORgamma inh 1.26µM (no result: KinaseGlo FLuc)
N#C/C(=N\Nc1ccc(S(=O)(=O)N2CCCCCC2)cc1)C(N)=S	VP16 counter inconclusive, RORgamma inh 11µM
CCOC(=O)c1cnn(-c2ccc([N+](=O)[O-])cc2)c1N	none (no result: KinaseGlo FLuc)
C=C1SC(Nc2c(C)cccc2C)=NC12CCCCC2	VP16 counter 2.2µM, RORgamma inh 4µM (no result: KinaseGlo FLuc)
Cc1ccc(C(=O)N2CCCc3ccccc32)c(F)c1F	none (no result: KinaseGlo FLuc)
O=C(CSc1nnc(-c2ccco2)o1)c1ccccc1Cl	VP16 counter inconclusive, RORgamma inh 3.98µM
O=C(NC(=S)N1CCN(c2ccc([N+](=O)[O-])cc2)CC1)c1ccco1	VP16 counter 1.4µM, RORgamma inh 0.71µM
CC(C)N1CCC(N2CCN(Cc3cc4c(cc3Cl)OCO4)CC2CCO)CC1 (configuration not stated)	none
O=C(NCc1cc(F)cc2c1OCCO2)[C@H]1C[C@@H]1[C@H](NP(=O)(c1ccccc1)c1ccccc1)c1ccccc1	none
CCN(c1ccccc1)S(=O)(=O)c1ccc(NC(=S)NC(=O)c2ccc(Br)o2)cc1	VP16 counter 15.8µM, RORgamma inh 4.47µM
CC(C)=C(NC(=O)c1ccccc1)C(=O)Nc1cccc(C(=O)O)c1	none
CC(NC(=S)Nc1c(Br)cccc1OC(F)F)C(C)(C)C (configuration not stated)	VP16 counter inconclusive, RORgamma inh 10µM
COc1ccc(C/C(C)=N/NC(=S)Nc2ccc(C)c(C)c2)cc1	VP16 counter 10µM, RORgamma inh inconclusive (no result: KinaseGlo FLuc)
O=C(N/N=C/C=C\c1ccco1)c1ccccn1	none (no result: KinaseGlo FLuc)
CC(C)(C)C(=O)Oc1ccc(S(=O)(=O)Nc2ccccc2C(=O)NCC(=O)O)cc1	none (no result: KinaseGlo FLuc)
CN(C)C(CNc1ccc([N+](=O)[O-])cc1C#N)c1ccccc1 (configuration not stated)	none (no result: KinaseGlo FLuc)
CC1C[N+](=C2C=C(N3CCOCC3)CC(C)(C)C2)CC(C)O1 (configuration not stated)	none (no result: KinaseGlo FLuc)
COc1cc(OC)cc(N2CCN(S(=O)(=O)c3ccc(-n4cnnn4)cc3)CC2)c1	none (no result: KinaseGlo FLuc)
Cc1cc(C)n2c(=O)c3ccc(Cl)cc3nc2c1C#N	none (no result: KinaseGlo FLuc)
Cc1ccc(NC(=O)CCc2ccc(C)o2)cc1	none (no result: KinaseGlo FLuc)
CN1CCSc2ccc(C(=O)Nc3cccc(F)c3)cc21	VP16 counter inconclusive (no result: KinaseGlo FLuc)
COc1ccc(CNC(=O)c2cncc(Br)c2)cc1	none (no result: KinaseGlo FLuc)
COc1ccc(OC)c(-c2ccccc2/C=N/NS(=O)(=O)c2ccc(C)cc2)c1	none (no result: KinaseGlo FLuc)
CCOC(=O)c1sc2nc(CC(=O)OC)nc(NCc3ccco3)c2c1C	none
Cc1ccnc(NC(=O)c2cc3ccccc3oc2=O)c1	KinaseGlo FLuc 11.2µM
Cc1cc(C)n(CC(=O)NNC(=O)C2CC(=O)N(Cc3ccccc3Cl)C2)n1 (configuration not stated)	none (no result: KinaseGlo FLuc)
